High-throughput results as filed in PubChem BioAssay.
KinaseGlo FLuc: Kinase-Glo luciferase inhibition (counter-screen). Q27757. Kinase-Glo luciferase, ATP luminescence, 8 min. Potency, µM (titrated, usually from 38.3 µM), actives largely listed as inhibitors. 200,000 tested, 0.28% active; note: nearly all actives have a fitted effect of over 60% in size
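Recombinant Kinase-Glo luciferase, 10 uM ATP (linear range), luciferin; imidazole pH 7.2 / KCl / MgCl2 / Tween / BSA buffer; 8 min RT; luminescence.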
RORgamma inh: ROR gamma (mouse) transcription inhibition; P51450; Drosophila S2 Gal4-RORgamma UAS-luciferase reporter, 20 h; Potency, µM (series often up to 53.6 µM), hits mostly inhibitors; 310,000 tested, 5.4% active; note: nearly all actives have a fitted effect of over 60% in size
Target sequence (P51450 whole entry, looked up, the tested form may be a part): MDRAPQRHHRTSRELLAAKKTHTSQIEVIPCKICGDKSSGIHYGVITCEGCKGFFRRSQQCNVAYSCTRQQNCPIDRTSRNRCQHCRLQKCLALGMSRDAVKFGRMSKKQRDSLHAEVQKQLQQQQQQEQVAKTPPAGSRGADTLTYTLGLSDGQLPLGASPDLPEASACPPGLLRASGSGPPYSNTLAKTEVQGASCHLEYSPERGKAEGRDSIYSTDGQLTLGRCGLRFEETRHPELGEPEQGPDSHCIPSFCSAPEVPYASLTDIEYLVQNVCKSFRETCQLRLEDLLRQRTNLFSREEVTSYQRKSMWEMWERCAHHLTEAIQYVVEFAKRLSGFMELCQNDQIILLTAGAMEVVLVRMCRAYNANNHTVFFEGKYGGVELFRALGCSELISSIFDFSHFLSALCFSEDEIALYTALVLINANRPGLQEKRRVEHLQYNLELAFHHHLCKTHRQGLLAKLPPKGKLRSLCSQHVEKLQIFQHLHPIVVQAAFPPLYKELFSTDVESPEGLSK
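Luminescence from a UAS-regulated Photinus luciferase reporter in stably transfected Drosophila Schneider cells is measured; decreased signal marks ROR gamma inhibition. Fusion expression is induced by 700 uM copper sulfate for 20 hr.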
VP16 counter: Gal4-VP16 reporter inhibition counter-screen | Potency, µM (top dose mostly 53.6 µM), usual class: inhibitors | Drosophila S2 Gal4-VP16 UAS-luciferase, luminescence, 20 h | 310,000 tested, 3.5% active | AID 2546;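 note: Gal4-VP16 expression switched on by copper sulfate through the metallothionein promoter; nearly all actives have a fitted effect of over 50% in size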
A number is an active result; i = inactive; ? = inconclusive; nt = no result given; [ ] = another dose, or the depositor's remark. In the library only some 6.2% were active in any assay of this set; here they are far more common. Calls come from the whole dose curve; as a rule, active = well fitted curve in the direction sought with a large enough effect; inconclusive = small, poorly fitted or top-dose-only effect, or another doubt; inactive = no such curve, though single readings can be large; an effect the other way counts as inactive or inconclusive.

SMILES | KinaseGlo FLuc | RORgamma inh | VP16 counter
COc1c(O)c(O)cc2c1oc1c3cc(C)ccc3oc(=O)c21 | i | ? | i
CCCCN(C(=O)COc1ccc(C)cc1OC)c1c(N)n(CCC)c(=O)[nH]c1=O | nt | i | i
COc1ccc(Oc2ncc3nc(C)c(=O)n(Cc4cccc(OC)c4)c3n2)cc1 | nt | i | i
O=S(=O)(/C=C/c1ccccc1)Nc1ccc(F)cc1 | i | ? | i
Cc1cc(C)cc(N=C2NC(=O)/C(=C/c3cccs3)S2)c1 | i | ? | 16µM
COCCNC(=O)C(OC(=O)C1=Cc2ccccc2OC1)C(C)C (stereo not given) | i | i | i
CC1(C)Cc2nc3sc4c(NCCO)ncnc4c3cc2CS1 | nt | 3.98µM | ?
CCc1nonc1NC(=O)c1oc2ccc(F)cc2c1C | nt | i | i
O=C(N/N=C/c1cc([N+](=O)[O-])ccc1O)C1CC1 | nt | 1.8µM | 7.9µM
O=C(COC(=O)c1ccc([N+](=O)[O-])s1)NC(=O)NCc1ccccc1 | i | ? | i
CCOc1ccc(CCNC(=O)C2CC(=O)N(C3CCCC3)C2)cc1OCC (stereo not given) | i | i | i
CC(C(=O)NC1C=CS(=O)(=O)C1)N1C(=O)/C(=C/c2cccc(Cl)c2)SC1=S (stereo not given) | nt | ? | i
Cc1ccc(COc2ccc(/C=N/O)cc2)cc1 | i | 8.9µM | ?
Cc1ccc(O)c(NC(=S)NC(=O)/C=C/c2ccccc2)c1 | nt | i | i
Nc1nc(-c2ccccc2)nn1S(=O)(=O)c1ccccc1 | i | i | i
CC(C)CC(=O)NCc1ccc2[nH]c3c(c2c1)CCCC3 | i | i | i
C(=Nc1ccc(Nc2ccccc2)cc1)c1ccc2ccccc2c1 | i | ? | 13µM
CCN(CC)CC(=O)Nc1ccc(/C(C)=N/NC2=NCCN2)cc1 | i | i | i
O=C(CN1c2ccccc2Sc2ccccc21)NNC(=O)Nc1cccc(Cl)c1 | nt | i | i
CCOC(=O)COc1cc([N+](=O)[O-])cc2cccnc12 | i | i | i
COCCCNc1nc2nonc2nc1N(C)CC1CCCN1C (stereo not given) | i | i | i
COc1cccc(OCc2cc(C(=O)N3CCN(C(C)=O)CC3)no2)c1 | nt | i | i
CCCCCCCCCCN1CCOCCOCCN(CCCCCCCCCC)CCOCCOCC1 | nt | i | i
CC(C)CCOc1ccc(Cl)cc1CN1CCOCC1 | i | i | i
Cc1nc(-c2ccccc2)cn(O)c1=O | i | 6.3µM | i
SMILES | KinaseGlo FLuc | RORgamma inh | VP16 counter
CC(C)(C)C(=O)N1NC(=Nc2ccccc2)SC1(C)C | nt | i | i
O=C(CNC(=O)c1ccccc1Br)N/N=C/c1ccco1 | nt | i | i
C=C(C)C(=O)OCC1CN2C(CCC(C)C2c2ccc(Br)cc2)C(=O)O1 (stereo not given) | nt | i[10 µM] | i[10 µM]
CCCOc1ccc(Br)cc1CSC(=N)N | i | ? | 13µM
O=C(NC(=S)Nc1ccc2c(c1)OCCO2)c1ccc(F)cc1Cl | i | 11µM | ?
CCOC(=O)c1c(C)[nH]c(C)c1C(=O)CSc1nc2ccccc2c(=O)n1-c1ccc(CC)cc1 | i | ? | i
O=C(CN(CC1CCCO1)C(=O)c1nsc(Cl)c1Cl)NC1CCCC1 (stereo not given) | i | i | i
Cc1ccc(C(C)C)c(OCC(=O)Nc2ccc(Cl)cn2)c1 | i | i | i
CC/C(Cc1ccccc1)=N/NC(=O)c1cccc(Br)c1 | i | i | i
O=C(NCc1cccnc1)/C(=C/c1ccc(-c2cccc(Cl)c2)o1)S(=O)(=O)c1ccccc1 | i | 11.2µM | ?
COc1ccc(NS(=O)(=O)c2cc(NC(=O)c3ccco3)ccc2N2CCCCC2)cc1 | i | ? | 13µM
Cc1ccc(CC(C(=O)O)C(C)C(=O)Nc2ccc(F)cc2)cc1 (stereo not given) | nt | i | i
Nc1nonc1C(=O)NCCNCc1cc(Br)ccc1OCc1ccc(F)cc1 | i | i | 13µM
CCOc1ccc(-n2c(COc3ccc(C)cc3)nnc2SCC(N)=O)cc1 | i | i | i
Cc1nc(-c2ccccn2)nc(SCC(=O)c2ccccc2)c1Cl | nt | 4µM | 11µM
Cc1noc(C)c1C(=O)OCC(=O)Nc1cc(S(=O)(=O)N2CCOCC2)ccc1Cl | i | i | i
Cn1cccc1/C=N/NC(=O)c1ccncc1 | nt | ? | i
NC1=NC[C@H](CC2CCCCC2)N1CCc1cc(C(F)(F)F)cc(C(F)(F)F)c1 | nt | i | i
Cc1ccc(N2C(=O)C3C4C=CC(CNC(=S)Nc5ccc(Cl)cc5)(O4)C3C2=O)cc1 (stereo not given) | i | 7.1µM | 3.2µM
CCNc1ncc2nc(-c3ccc(F)cc3)c(=O)n(CCOC)c2n1 | nt | i | i
CCOC(=O)c1cccc(NC(=O)Nc2ccc(OCC)cc2)c1 | i | i | i
C=C[C@]1(C)Cc2occ(C)c2C[C@H]1C(=C)C(=O)O | i | i | i
O=C1Nc2ccccc2SC1c1ccccc1 (stereo not given) | nt | i | i
Fc1ccc(-c2cnc3n2CCCCC3)cc1 | i | 11µM | i
Cc1ccc(N2C(=O)C3C4C=CC(CNC(=S)Nc5cccc(Cl)c5)(O4)C3C2=O)cc1 (stereo not given) | i | ? | 13µM
SMILES | KinaseGlo FLuc | RORgamma inh | VP16 counter
COc1ccc(NC(=S)Nc2ccc3nsnc3c2)cc1 | i | 10µM | 5.62µM
Fc1ccc(C2c3[nH]c4ccccc4c3CCN2Cc2cccn2-c2ncccn2)cc1 (stereo not given) | i | i | i
CCN(CC(=O)NCCc1ccc(F)cc1)Cc1nc2ccccc2c(=O)[nH]1 | nt | 7.9µM | ?
CCC(=O)Nc1cccc(-c2nnc(-c3cccc(NC(=O)CC)c3)o2)c1 | i | ? | i
CN(C)C(=O)N1CCN(c2nc(-c3ccccc3)cs2)CC1 | nt | i | i
CC(/C=N/NC(=O)c1ccncc1)=C\c1ccccc1 | i | i | i
Cc1cccc(NCc2nc3ccccc3n2Cc2ccccc2)c1 | i | 1µM | ?
N#Cc1c(-c2cccnc2)c2c([nH]c1=S)CCCC2 | nt | 11µM | i
O=C(NN1CCOCC1)c1cc(-c2cccs2)nc2ccccc12 | i | i | i
Cc1cccc(-n2ccnc2CN2CCN(C(C)C)C(CCO)C2)c1 (stereo not given) | nt | ? | i
O=C1CCc2cc(S(=O)(=O)NCCC(=O)NC3CCCCC3)ccc2N1 | nt | i | i
O=C(Nc1ccc2[nH]ccc2c1)c1ccc(F)cc1 | nt | 11µM | ?
Cc1[nH]n(-c2ccccc2)c(=O)c1/C=N/n1c(C)nc2ccccc2c1=O | i | 5.62µM | ?
CC(=O)Nc1cccc(/C(C)=N/NC(=S)NC(C)C)c1 | i | 7.94µM | ?
Cc1ccc(NC(=O)CNCC2CCCCC2)cc1S(=O)(=O)N(C)C | nt | i | i
CN(CC(=O)NCc1cccc(F)c1)C(=O)c1ccco1 | i | i | i
Cc1ccc(C(=O)Nc2ccc3c(c2)OCCO3)c(Cl)c1 | nt | 7.9µM | 5µM
